Measurements: PubChem BioAssay (Tox21)
Results filed as inconclusive are left out. Calls of active or inactive are those of the source. Unless noted, calls come from the whole dose curve; as a rule, active = well fitted curve in the direction sought with a large enough effect in the repeat runs; inconclusive = weak or mixed curves; inactive = no such curve, though single readings can be large; an effect the other way counts as inactive or inconclusive.

Tests used:
[1] = molecular target: Retinoic acid receptor RXR-alpha (Homo sapiens) (UniProt P19793); assay: qHTS assay to identify small molecule agonists of the RXR signaling pathway (AID 1159527; calls by dose curve; note: nearly all actives have a fitted effect of over 35% in size)
How it was run: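 Agonist mode; 9-cis retinoic acid positive control. HEK 293T UAS-bla reporter cells, 2% charcoal-stripped FBS, 16 hr compound exposure at 37 C/5% CO2. LiveBLAzer B/G FRET substrate 2 hr RT; ex 405, em 460/530 nm.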

[2] = qHTS assay to identify small molecule agonists of the RXR signaling pathway - cell viability counter screen (AID 1159529); note: series mostly up to about 77 µM; nearly all actives have a fitted effect of over 50% in size
How it was run: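 Luminescence from CellTiter-Glo (30 min, RT) measured viability in the same wells as the beta-lactamase reporter readout. Cells: GeneBLAzer RXR-alpha HEK 293T, 2% charcoal-stripped FBS. Compound exposure 16 hr, 37 C.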

[3] = qHTS assay to identify small molecule antagonists of the retinoid acid receptor (RAR) signaling pathway - cell viability counter screen (AID 1159551); note: nearly all actives have a fitted effect of over 35% in size
How it was run: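 Cytotoxicity counter screen: ATP content quantified by CellTiter-Glo luminescence in C3RL4 cells treated 6 hr at 37 C with compound and retinol (1 uM final). Cells plated at 1,000/well and cultured overnight before dosing.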

[4] = qHTS assay to identify small molecule antagonists of the retinoic acid receptor (RAR) signaling pathway (AID 1159552; note: nearly all actives have a fitted effect of over 50% in size)
How it was run: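 Luminescence from a RARE luciferase reporter in C3RL4 cells served as read-out. Cells received compounds together with 1 uM final retinol and incubated 6 hr at 37 C before detection reagent was added for 30 min at room temperature.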

[5] = qHTS assay to identify small molecule agonists of the retinoic acid receptor (RAR) signaling pathway (AID 1159553)
How it was run: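 Luminescence was measured 30 min after luciferase reagent addition at room temperature. Before that, C3RL4 reporter cells (1,000 per well, plated overnight) were treated with compound for 6 hr at 37 C and 5% CO2.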

[6] = qHTS assay to identify small molecule antagonists of the estrogen related receptor (ERR) signaling pathway from Tox21 library - cell viability counter screen (AID 1224834); note: nearly all actives have a fitted effect of over 30% in size
How it was run: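 CellTiter-Fluor fluorescence, read after 30 min at 37 C, measures viability of ERR cells. Cells plated at 2,000/well and incubated 6 h before pin-tool compound addition, then exposed 17.5 hours at 37 C.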

[7] = molecular target: Luciferin 4-monooxygenase (Photinus pyralis) (UniProt P08659); assay: qHTS assay to identify small molecule inhibitors of firefly luciferase (AID 1224835); note: series mostly up to about 120 µM; nearly all actives have a fitted effect of over 25% in size
How it was run: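 Biochemical qHTS: compounds run as interplate titrations against purified firefly enzyme, with D-luciferin and ATP each at its KM concentration. Light output recorded by CCD imaging.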

[8] = qHTS assay to identify small molecule agonists of the constitutive androstane receptor (CAR) signaling pathway - cell viability counter screen (AID 1224836); note: series mostly up to about 92 µM; nearly all actives have a fitted effect of over 45% in size
How it was run: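 Viability read-out: CellTiter-Fluor fluorescence after 23 h compound exposure at 37 C/5% CO2 in double-stable HepG2-CYP2B6-hCAR cells, with PK11195 present at 0.75 uM final; compounds tested in 15-point titration.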

[9] = molecular target: Nuclear receptor subfamily 1 group I member 3 (Homo sapiens) (UniProt Q14994); assay: qHTS assay to identify small molecule antagonists of the constitutive androstane receptor (CAR) signaling pathway (AID 1224838);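 note: HepG2 cells stably expressing hCAR with CYP2B6 luciferase reporter stimulated by CITCO; nearly all actives have a fitted effect of over 40% in size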
How it was run: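 Antagonism measured as luciferase signal (ONE-Glo, 30 min, room temperature) in CAR-stimulated cells: HepG2-CYP2B6-hCAR double-stable line exposed 24 hr at 37 C to compound in a 15-point series plus 50 nM CITCO.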

[10] = qHTS assay to identify small molecule antagonists of the estrogen related receptor signaling pathway with the pleiotropic PPARgamma coactivator (PGC) from Tox21 10K library - cell viability counter screen (AID 1224840; active = well fitted cell-killing curve with a large enough effect in the repeat runs, not every such curve was filed as active; note: nearly all actives have a fitted effect of over 40% in size)
How it was run: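 Counter-screen for cytotoxicity: after 17.5 h compound exposure at 37 C, CellTiter-Fluor reagent added to PGC/ERR cells for 30 min and fluorescence read. Cells were seeded at 2,000 per well 6 h before dosing.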

[11] = qHTS assay to identify small molecule antagonists of the constitutive androstane receptor (CAR) signaling pathway - cell viability counter screen (AID 1224837); note: series mostly up to about 92 µM; nearly all actives have a fitted effect of over 45% in size
How it was run: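 Cytotoxicity counter-screen: CellTiter-Fluor fluorescence after 23 h compound exposure (15-point qHTS) in double-stable HepG2-CYP2B6-hCAR cells, with 50 nM CITCO added.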

[12] = qHTS assay to identify small molecule antagonists of the estrogen related receptor signaling pathway with the pleiotropic PPARgamma coactivator (PGC) from Tox21 10K library (AID 1224841; call rule not given here; note: actives are mostly falling curves and most rising ones were filed inactive; nearly all actives have a fitted effect of over 50% in size; note: potency is the fitted concentration of half-maximal effect; for activity, negative = inhibition: series mostly up to about 92 µM)
How it was run: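 Luminescence (One-Glo, 30 min at room temperature) after 18 h compound treatment at 37 C of PGC/ERR reporter cells plated at 2,000 cells/well and settled 6 h beforehand.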

[13] = qHTS assay to identify small molecule agonists of the estrogen related receptor signaling pathway with the pleiotropic PPARgamma coactivator (PGC) from Tox21 10K library (AID 1224842); note: nearly all actives have a fitted effect of over 15% in size
How it was run: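 PGC/ERR reporter cell line, 2,000 cells per well, incubated 6 h at 37 C before 23 nL compound in DMSO was added. After 18 h at 37 C, One-Glo luminescence read following 30 min at room temperature.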

[14] = molecular target: Nuclear receptor subfamily 1 group I member 3 (Homo sapiens) (UniProt Q14994); assay: qHTS assay to identify small molecule agonists of the constitutive androstane receptor (CAR) signaling pathway (AID 1224839);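 note: HepG2 cells stably carrying human CAR and a CYP2B6 luciferase reporter; series mostly up to about 92 µM; nearly all actives have a fitted effect of over 15% in size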
How it was run: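 Luminescence read-out (ONE-Glo, 30 min, room temperature) from double-stable HepG2-CYP2B6-hCAR cells exposed 24 h to 15-point compound series in presence of 0.75 uM PK11195 final.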

[15] = qHTS assay to identify small molecule antagonists of the estrogen related receptor (ERR) signaling pathway - cell viability counter screen (AID 1224818);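 note: series mostly up to about 46 µM; viability measured after 17.5 h of compound exposure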
How it was run: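 Cytotoxicity counter screen: fluorescence from CellTiter-Fluor, added after 17.5 h compound exposure at 37 C and read 30 min later. ERR cell line seeded at 2,000 cells/well, preincubated 6 h before dosing.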

[16] = qHTS assay to identify small molecule antagonists of the estrogen related receptor signaling pathway with the pleiotropic PPARgamma coactivator (PGC) cell viability counter screen (AID 1224822; note: series mostly up to about 46 µM)
How it was run: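 Viability counter-screen read by fluorescence intensity after 30 min with CellTiter-Fluor at 37 C; PGC/ERR reporter cells were exposed to compounds for 17.5 h at 37 C following a 6 h preincubation.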
% is set by controls: 0 for no effect and ±100 for the full control effect.

Luciferin 4-monooxygenase (Photinus pyralis), sequence (P08659 whole entry, looked up): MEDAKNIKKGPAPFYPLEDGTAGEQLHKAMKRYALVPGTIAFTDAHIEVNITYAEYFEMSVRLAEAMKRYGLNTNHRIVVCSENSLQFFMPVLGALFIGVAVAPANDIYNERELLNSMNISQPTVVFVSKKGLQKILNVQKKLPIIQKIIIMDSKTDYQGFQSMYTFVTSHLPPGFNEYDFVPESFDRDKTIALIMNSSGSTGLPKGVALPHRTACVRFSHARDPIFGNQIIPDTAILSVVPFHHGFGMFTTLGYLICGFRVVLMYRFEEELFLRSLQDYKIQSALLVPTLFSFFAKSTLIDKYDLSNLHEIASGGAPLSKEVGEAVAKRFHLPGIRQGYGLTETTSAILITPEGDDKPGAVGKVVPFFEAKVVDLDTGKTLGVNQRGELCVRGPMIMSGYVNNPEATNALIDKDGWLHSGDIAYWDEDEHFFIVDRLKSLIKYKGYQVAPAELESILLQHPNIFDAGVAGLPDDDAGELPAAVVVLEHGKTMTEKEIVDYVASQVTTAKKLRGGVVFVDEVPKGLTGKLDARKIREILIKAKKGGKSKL
Retinoic acid receptor RXR-alpha (Homo sapiens), sequence (P19793 whole entry, looked up): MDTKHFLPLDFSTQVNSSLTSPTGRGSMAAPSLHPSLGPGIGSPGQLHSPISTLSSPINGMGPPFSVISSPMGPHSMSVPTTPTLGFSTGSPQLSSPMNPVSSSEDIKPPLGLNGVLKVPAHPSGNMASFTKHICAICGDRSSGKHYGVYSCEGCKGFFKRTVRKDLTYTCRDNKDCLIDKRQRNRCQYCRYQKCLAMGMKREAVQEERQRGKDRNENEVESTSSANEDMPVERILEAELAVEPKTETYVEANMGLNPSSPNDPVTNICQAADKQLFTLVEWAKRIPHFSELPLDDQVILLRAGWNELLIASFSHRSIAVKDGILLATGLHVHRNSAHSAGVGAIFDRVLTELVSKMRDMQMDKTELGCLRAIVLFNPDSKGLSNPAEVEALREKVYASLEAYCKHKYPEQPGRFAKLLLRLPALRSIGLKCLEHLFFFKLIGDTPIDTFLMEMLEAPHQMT
Nuclear receptor subfamily 1 group I member 3 (Homo sapiens), sequence (Q14994 whole entry, looked up): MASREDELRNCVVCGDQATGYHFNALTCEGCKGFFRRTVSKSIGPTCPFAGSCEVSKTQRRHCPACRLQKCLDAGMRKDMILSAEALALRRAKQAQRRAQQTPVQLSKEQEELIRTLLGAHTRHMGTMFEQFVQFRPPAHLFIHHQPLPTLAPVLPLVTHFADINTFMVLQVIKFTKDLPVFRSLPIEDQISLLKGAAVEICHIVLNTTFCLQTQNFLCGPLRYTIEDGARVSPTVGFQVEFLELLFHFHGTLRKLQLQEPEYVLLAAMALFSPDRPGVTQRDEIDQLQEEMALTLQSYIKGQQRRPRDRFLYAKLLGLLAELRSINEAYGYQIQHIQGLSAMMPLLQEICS

COCC(O)CO (centres undefined)
inactive: Potency [1] | Potency [2] | Potency [3] | Potency [4] | Potency [5] | Potency [6] | Potency [7] | Potency [8] | Potency [9] | Potency [10]

COC(=O)c1cc(Cl)ccc1NS(=O)(=O)C(F)(F)F
inactive: Potency [1] | Potency [2] | Potency [3] | Potency [4] | Potency [6] | Potency [7] | Potency [8] | Potency [11] | Potency [9] | Potency [10] | Potency [12] | Potency [13]

CN1C(=O)CC(C)(c2ccccc2)C1=O (centres undefined)
inactive: Potency [1] | Potency [2] | Potency [3] | Potency [4] | Potency [5] | Potency [6] | Potency [8] | Potency [11] | Potency [9] | Potency [10] | Potency [12] | Potency [13]

CCCCC(CC)CNCC(CC)CCCC (centres undefined)
inactive: Potency [1] | Potency [2] | Potency [3] | Potency [4] | Potency [5] | Potency [6] | Potency [7] | Potency [8] | Potency [11] | Potency [9] | Potency [14] | Potency [10] | Potency [12]

Cc1nc2ccccc2s1
inactive: Potency [1] | Potency [2] | Potency [3] | Potency [4] | Potency [6] | Potency [7] | Potency [8] | Potency [11] | Potency [9] | Potency [14] | Potency [10] | Potency [13]
active: Potency [12] 48.9 µM

CC(CCc1ccc2c(c1)OCO2)NN (centres undefined)
inactive: Potency [1] | Potency [2] | Potency [3] | Potency [4] | Potency [6] | Potency [7] | Potency [8] | Potency [11] | Potency [9] | Potency [14] | Potency [10]

c1cnc2c(n1)CCCC2
inactive: Potency [1] | Potency [2] | Potency [3] | Potency [4] | Potency [6] | Potency [7] | Potency [11] | Potency [9] | Potency [10] | Potency [12] | Potency [13]

c1ccc(COCc2ccccc2)cc1
inactive: Potency [1] | Potency [2] | Potency [3] | Potency [4] | Potency [5] | Potency [6] | Potency [7] | Potency [8] | Potency [9] | Potency [10] | Potency [12]

CCC(C(=O)OCCN(CC)CC)c1ccccc1 (centres undefined)
inactive: Potency [1] | Potency [2] | Potency [3] | Potency [4] | Potency [5] | Potency [6] | Potency [7] | Potency [11] | Potency [9] | Potency [14] | Potency [10]

CC1=CC(=O)CC(C)(C)C1(O)/C=C/C(C)=C\C(=O)O (centres undefined)
inactive: Potency [1] | Potency [2] | Potency [3] | Potency [4] | Potency [5] | Potency [6] | Potency [7] | Potency [8] | Potency [9] | Potency [14] | Potency [10] | Potency [12]

O=C(O)c1cccnc1C(=O)O
inactive: Potency [1] | Potency [2] | Potency [3] | Potency [4] | outcome [15] | outcome [16] | Potency [6] | Potency [7] | Potency [8] | Potency [11] | Potency [10]

C[Si]1(C)O[Si](C)(C)O[Si](C)(C)O1
inactive: Potency [1] | Potency [2] | Potency [3] | Potency [4] | Potency [5] | Potency [6] | Potency [7] | Potency [8] | Potency [11] | Potency [9] | Potency [14] | Potency [10] | Potency [12] | Potency [13]

C=CCCCCCCCCCCCCCCCC
inactive: activation [1] 0.376% [at 6.98 µM] | activity change, negative = cytotoxicity [2] 6.72% [at 6.97 µM] | activity change, negative = cytotoxicity [3] 0.367% [at 8.39 µM] | activity, negative = inhibition [4] -14.9% [at 8.39 µM] | activation [5] -0.865% [at 8.36 µM] | viability change, negative = cytotoxic [6] 0.934% [at 8.39 µM] | activity change, negative = cytotoxicity [11] 3.23% [at 8.39 µM] | activity, negative = inhibition [9] 0.748% [at 8.39 µM] | activation [14] -5.43% [at 8.39 µM] | viability change, negative = cytotoxic [10] 2.55% [at 8.39 µM] | activity, negative = inhibition [12] -28.3% [at 8.39 µM] | activation [13] 0.156% [at 8.39 µM]

C=CC(=C)CCCC(C)(C)OC(C)=O
inactive: Potency [1] | Potency [2] | Potency [3] | Potency [4] | Potency [5] | Potency [6] | Potency [7] | Potency [8] | Potency [11] | Potency [9] | Potency [14] | Potency [10] | Potency [12] | Potency [13]

CCOc1cc(N)c(Cl)cc1C(=O)NCC1CN(Cc2ccc(F)cc2)CCO1 (centres undefined)
inactive: Potency [1] | Potency [2] | Potency [3] | Potency [4] | Potency [7] | Potency [8] | Potency [11] | Potency [10]

CCCOC(=O)c1ccc(N)cc1
inactive: Potency [1] | Potency [2] | Potency [3] | Potency [4] | Potency [8] | Potency [11] | Potency [9] | Potency [10] | Potency [12] | Potency [13]

CCCOCCOCCO
inactive: Potency [1] | Potency [2] | Potency [3] | Potency [4] | Potency [5] | Potency [6] | Potency [8] | Potency [11] | Potency [9] | Potency [14] | Potency [10]

Cc1cc(OI)c(C(C)C)cc1-c1cc(C(C)C)c(OI)cc1C
inactive: Potency [1] | Potency [2] | Potency [3] | Potency [4] | Potency [6] | Potency [7] | Potency [8] | Potency [9] | Potency [14] | Potency [10]

C[N+]1(C)CCC(=C(c2ccccc2)c2ccccc2)CC1
inactive: Potency [1] | Potency [2] | Potency [3] | Potency [4] | Potency [5] | Potency [6] | Potency [7] | Potency [8] | Potency [9] | Potency [14] | Potency [10] | Potency [12] | Potency [13]
